Several values for one entry are separate records, joined by “and”; a condition that tells them apart may be missing. Equal entries are not always repeated. Inconclusive results are not listed. Where a call stands in place of a potency, no number is given. A number with no mark means an inactive call. Activity calls are given as the source filed them. Calls come from the whole dose curve.
Potency is the fitted concentration of half-maximal effect.

The nature of the assay: p53 small molecule agonists, cell-based qHTS assay: qHTS cell viability counter screen (AID 1963581). Note: nearly all actives have a fitted effect of over 45% in size. The following applies: p53RE-bla HCT-116 viability, ATP luminescence, 16 h; series mostly up to 66 µM. From the text: National Center for Advancing Translational Sciences [NCATS]
Division of Preclinical Innovation [DPI]
U.S. Environmental Protection Agency [EPA]
National Institutes of Environmental Health Sciences [NIEHS]
National Toxicology Program [NTP]
U.S. Food and Drug Administration [FDA]
p53, a tumor suppressor protein, is activated following cellular insult, including DNA damage and other cellular stresses. The activation of p53 regulates cell fate by inducing DNA repair, cell cycle arrest, apoptosis, or cellular senescence. The activation of p53, therefore, is a good indicator of DNA damage and other cellular stresses. The CellSensor p53RE-bla HCT-116 cell line (Invitrogen) contains a stably integrated beta-lactamase reporter gene under control of the p53 response elements. The activation of the reporter gene under culture conditions can be detected by fluorescence intensity. This cell line was used to screen the Tox21 compound library in a 1536-well plate format and to identify agonists that activate the p53 signaling pathway. The cytotoxicity of the Tox21 compound library against the p53 RE-bla HCT-116 cell line was tested in parallel by measuring the intra cellular ATP content in the same wells.
Tox21 Assay Protocol Summary:
The p53RE-bla cells were dispensed at 4,000 cells/5 ul/well in 1536-well black wall/clear bottom plates using a Multidrop dispenser. After the assay plates were incubated at a 37 C/5% CO2 incubator for 5 hours, 23 nL of compounds dissolved in DMSO, positive controls or DMSO only was transferred to the assay plate by a pin tool. The plates were incubated at 37 C for 16 hours. After 1 uL of LiveBLAzerTM B/G FRET substrate was added using a Flying Reagent Dispenser, the plates were incubated at room temperature for 2 hours, and fluorescence intensity was measured by an Envision plate reader. For cell viability readout that measures cytotoxicity, 4 ul/well of CellTiter-Glo reagent was added into the assay plates using a Flying Reagent Dispenser. After 30 min incubation at room temperature, the luminescence intensity in the plates was measured using a ViewLux plate reader.
Turning to `Nc1cc(C(Cl)=C(Cl)Cl)c(S(N)(=O)=O)cc1S(N)(=O)=O`, the Potency entry was “inactive”.
Regarding `C[Si](C)=O`, the activity change, negative = cytotoxicity was 1.47% [at 5.99 µM].
For `O=C(O)[C@H](O)[C@@H](O)[C@H](O[C@@H]1O[C@H](CO)[C@H](O)[C@H](O)[C@H]1O)[C@H](O)CO`, the Potency entry was “inactive”.
Consider `CN1N=C(C(N)=O)CCC1=O`, for which the Potency result was “inactive”.
Regarding `COCCOCCOCCOCCOC`, the Potency result was “inactive”.
Take `CC12CCC(C1)C(C)(C)C2O` (stereo not given): the Potency result is “inactive”.
For the compound `BrC1CCC(Br)C(Br)CCC(Br)C(Br)CCC1Br` (stereo not given), the Potency entry was “inactive”.
Same read-out and setting: next, `Cc1cccnc1`: “inactive”.
As for `CC1(C)C(O)C(C)(C)C1O` (stereo not given), the Potency result was “inactive”.
Same read-out and setting: next, `O=C(O)c1cc(C(=O)O)cc([N+](=O)[O-])c1`: “inactive”; `C=CC(=O)OCC(CO)(COC(=O)C=C)COC(=O)C=C`: 16.3 µM (active) and 10.2 µM (active).
The same measure, in the same setting: next, `CCCN1CCCC[C@H]1C(=O)Nc1c(C)cccc1C`: “inactive”.
Same read-out and setting: next, `N#[N+]c1ccc2c(S(=O)(=O)[O-])cccc2c1O`: “inactive”.
As to `CC1=CC(C)C(C=O)CC1` (stereo not given), the Potency result is “inactive”.
The same measure, in the same setting: next, `CS(=O)(=O)c1ccc(Cl)cc1`: “inactive”; `CC(C)=CCC/C(C)=C/C#N`: “inactive”; `O=C(CCNNC(=O)c1ccncc1)NCc1ccccc1`: “inactive”.
The same measure, in the same setting: next, `CCOC(=O)c1ccc(O)c(O)c1`: “inactive”; `CC(=O)N(CC(O)CO)c1c(I)c(C(=O)NCC(O)CO)c(I)c(C(=O)NCC(O)CO)c1I` (stereo not given): “inactive”.
Regarding `CCC(=O)OCc1ccc(OC)cc1`, the Potency entry was “inactive”.
The same measure, in the same setting: next, `Cc1nc2ccccc2s1`: “inactive”; `C=CC(=O)OCCOC(=O)C=C`: “inactive”.
With `O=C(O)CCc1ccccc1`, the Potency result was “inactive”.
Consider `Cc1cn([C@H]2C[C@H](F)[C@@H](CO)O2)c(=O)[nH]c1=O`, for which the Potency result was “inactive”.
Same read-out and setting: next, `CC(C)(C)c1cc(Cc2cc(C(C)(C)C)c(O)c(C(C)(C)C)c2)cc(C(C)(C)C)c1O`: “inactive”; `FC(F)(F)c1ccccc1Cl`: “inactive”; `O=P(O)(OCc1ccccc1)OCc1ccccc1`: “inactive”.
In the case of `COc1ccccc1N=Nc1c(S(=O)(=O)O)cc2cc(S(=O)(=O)O)cc(NC(C)=O)c2c1O`, the Potency entry is “inactive”.
For the compound `Cc1ccc(C(C)(C)O)cc1`, the Potency result is “inactive”.
Take `CCCOCCO`: the Potency entry was “inactive”.
On the same count and under the same terms, next, `O=C(/C=C/c1ccccc1)OCc1ccccc1`: “inactive”; `O=S(=O)(O)CO`: “inactive”.
The same measure, in the same setting: next, `NC(=O)Cc1cccc(C(=O)c2ccccc2)c1N`: “inactive”.
As for `c1coc(CNc2ncnc3nc[nH]c23)c1`, the Potency result was “inactive”.
Turning to `COC(=O)OC`, the Potency entry was “inactive”.
As for `CC(C)Oc1ccc2c(=O)c(-c3ccccc3)coc2c1`, the Potency result is “inactive”.
Regarding `C=CCCCCCCCC`, the Potency result was “inactive”.
Take `OCc1ccccc1`: the Potency entry was “inactive”.
Still for that read-out and setting: next, `CCCC(C)C(O)CC` (stereo not given): “inactive”.
Turning to `CC(C)S`, the Potency result is “inactive”.

(Values after PubChem BioAssay (Tox21).)
